Holding throughout (experiment): DAPPL (digital affinity profiling via proximity ligation, sequencing); 10 mM Tris-HCl pH 7.5, 50 mM NaCl, 1 mM DTT, 4% glycerol, room temperature, 30 min; GST-TFs on glutathione beads, 16-mer random dsDNA library, 0.1% formaldehyde crosslink after washing; high values mean tight binding
Settings in all cases: protein: recombinant; tags: N-terminal GST; dsDNA, one strand shown

One assay addresses T1, ELK1 (Homo sapiens, UniProt P19419 1-428).
T1 sequence: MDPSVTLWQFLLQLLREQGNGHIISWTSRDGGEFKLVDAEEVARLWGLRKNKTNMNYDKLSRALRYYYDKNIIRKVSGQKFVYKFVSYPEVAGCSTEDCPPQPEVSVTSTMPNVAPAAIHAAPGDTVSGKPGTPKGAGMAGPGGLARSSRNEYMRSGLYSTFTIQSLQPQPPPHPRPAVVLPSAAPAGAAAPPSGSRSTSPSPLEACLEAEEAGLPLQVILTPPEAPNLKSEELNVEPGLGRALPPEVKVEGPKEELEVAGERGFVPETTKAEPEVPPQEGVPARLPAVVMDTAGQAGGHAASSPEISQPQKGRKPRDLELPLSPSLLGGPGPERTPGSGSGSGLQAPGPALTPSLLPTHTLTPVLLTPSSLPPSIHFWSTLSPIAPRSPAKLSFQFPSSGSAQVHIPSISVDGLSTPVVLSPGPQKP
Summed up: (§1)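 GST fusions of human transcription factors were expressed in yeast and captured with glutathione beads. Once given DNA barcodes and pooled alongside a tag-only sample, they were incubated for 30 min at room temperature with 200 nmole of a random double-stranded 16-mer DNA library in Tris/NaCl/DTT/glycerol buffer, then washed, crosslinked (0.1% formaldehyde), proximity-ligated, PCR-amplified and sequenced on an Illumina NextSeq500. The binding signal of each hexamer is its read frequency for a factor divided by its frequency for the tag-only sample.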

For another assay, the target named is T2, GABPA (Homo sapiens, UniProt Q06546 1-454).
T2 sequence: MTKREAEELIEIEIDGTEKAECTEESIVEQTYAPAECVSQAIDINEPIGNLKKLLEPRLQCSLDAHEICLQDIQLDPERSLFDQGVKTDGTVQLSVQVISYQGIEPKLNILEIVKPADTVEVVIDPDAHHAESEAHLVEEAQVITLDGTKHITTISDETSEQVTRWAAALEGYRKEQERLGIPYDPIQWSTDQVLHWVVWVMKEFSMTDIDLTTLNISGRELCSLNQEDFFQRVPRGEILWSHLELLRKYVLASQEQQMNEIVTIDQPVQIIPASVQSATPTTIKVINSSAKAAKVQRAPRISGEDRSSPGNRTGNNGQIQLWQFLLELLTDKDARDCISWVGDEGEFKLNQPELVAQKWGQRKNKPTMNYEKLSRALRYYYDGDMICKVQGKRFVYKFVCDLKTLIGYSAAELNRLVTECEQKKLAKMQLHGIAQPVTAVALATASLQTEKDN
Summed up:
as §1

Another assay addresses T3, ERG (Homo sapiens, UniProt P11308 1-479).
T3 sequence: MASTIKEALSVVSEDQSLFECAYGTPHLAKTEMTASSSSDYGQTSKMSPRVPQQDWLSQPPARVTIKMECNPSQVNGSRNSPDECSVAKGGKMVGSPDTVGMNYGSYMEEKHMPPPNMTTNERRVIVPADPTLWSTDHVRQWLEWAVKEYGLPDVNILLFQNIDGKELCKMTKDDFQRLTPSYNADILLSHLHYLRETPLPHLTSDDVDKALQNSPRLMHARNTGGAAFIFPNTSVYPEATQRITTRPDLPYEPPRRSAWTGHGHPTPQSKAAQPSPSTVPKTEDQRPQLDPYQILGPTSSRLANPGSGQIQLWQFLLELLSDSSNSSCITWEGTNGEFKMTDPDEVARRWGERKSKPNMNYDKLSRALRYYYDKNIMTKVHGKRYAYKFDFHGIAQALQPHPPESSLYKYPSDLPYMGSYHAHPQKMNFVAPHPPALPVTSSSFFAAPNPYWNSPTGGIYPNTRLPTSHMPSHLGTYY
In outline: as §1

The target in a further assay is ELF1 (Homo sapiens, UniProt P32519 1-619). Summed up: as §1
A further assay concerns the target T4, EHF (Homo sapiens, UniProt Q9NZC4 1-300).
T4 sequence: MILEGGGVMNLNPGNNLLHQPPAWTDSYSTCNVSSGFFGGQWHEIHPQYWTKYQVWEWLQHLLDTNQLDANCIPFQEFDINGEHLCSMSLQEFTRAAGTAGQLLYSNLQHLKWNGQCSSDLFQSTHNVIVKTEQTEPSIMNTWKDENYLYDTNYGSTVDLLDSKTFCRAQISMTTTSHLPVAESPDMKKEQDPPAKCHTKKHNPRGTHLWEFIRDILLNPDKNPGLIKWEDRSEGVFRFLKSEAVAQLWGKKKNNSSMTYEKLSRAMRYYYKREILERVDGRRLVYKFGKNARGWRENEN
In outline: as §1

For the next assay, the target named is SPI1 (Homo sapiens, UniProt P17947 1-270). Summed up: as §1
The target in the next assay is SPIB (Homo sapiens, UniProt Q01892 1-262). In outline:
as §1

For the next assay, the target named is T5, FEV (Homo sapiens, UniProt Q99581 1-238).
T5 sequence: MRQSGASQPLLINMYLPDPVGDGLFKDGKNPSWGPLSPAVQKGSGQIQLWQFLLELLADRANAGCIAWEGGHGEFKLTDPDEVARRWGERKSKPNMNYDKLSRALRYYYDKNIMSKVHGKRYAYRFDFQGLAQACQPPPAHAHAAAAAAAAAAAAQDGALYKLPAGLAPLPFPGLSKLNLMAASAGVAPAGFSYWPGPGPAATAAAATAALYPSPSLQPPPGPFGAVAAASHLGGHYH
Summed up: as §1

The target in a further assay is ETV5 (Homo sapiens, UniProt P41161 1-510). In outline:
as §1

The target of another assay is ELF4 (Homo sapiens, UniProt Q99607 1-663). Summed up:
as §1

A further assay concerns the target T6, ELK4 (Homo sapiens, UniProt P28324-2 1-405).
T6 sequence: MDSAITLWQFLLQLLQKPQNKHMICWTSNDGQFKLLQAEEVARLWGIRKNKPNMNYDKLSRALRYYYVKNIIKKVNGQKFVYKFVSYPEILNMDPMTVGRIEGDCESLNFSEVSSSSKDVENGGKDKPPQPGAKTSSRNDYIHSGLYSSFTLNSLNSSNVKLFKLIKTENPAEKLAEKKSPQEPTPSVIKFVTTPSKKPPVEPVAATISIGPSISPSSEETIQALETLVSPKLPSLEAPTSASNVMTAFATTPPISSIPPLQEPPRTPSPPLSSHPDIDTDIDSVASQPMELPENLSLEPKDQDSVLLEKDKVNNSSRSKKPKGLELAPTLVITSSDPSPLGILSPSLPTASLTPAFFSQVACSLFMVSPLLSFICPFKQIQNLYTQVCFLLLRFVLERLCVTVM
In outline:
as §1

Another assay concerns the target T7, ETV2 (Homo sapiens, UniProt O00321 1-342).
T7 sequence: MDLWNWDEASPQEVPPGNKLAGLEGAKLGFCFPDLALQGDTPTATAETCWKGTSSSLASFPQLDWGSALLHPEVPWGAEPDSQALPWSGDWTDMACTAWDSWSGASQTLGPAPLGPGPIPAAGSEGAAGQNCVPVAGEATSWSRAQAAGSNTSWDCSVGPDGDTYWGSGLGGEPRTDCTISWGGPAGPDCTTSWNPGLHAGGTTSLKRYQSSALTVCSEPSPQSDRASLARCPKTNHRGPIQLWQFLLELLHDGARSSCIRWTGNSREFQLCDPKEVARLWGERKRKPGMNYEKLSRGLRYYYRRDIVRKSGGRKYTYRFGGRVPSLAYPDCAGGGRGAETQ
In outline: as §1

The target in the next assay is T8, ELF3 (Homo sapiens, UniProt P78545 1-371).
T8 sequence: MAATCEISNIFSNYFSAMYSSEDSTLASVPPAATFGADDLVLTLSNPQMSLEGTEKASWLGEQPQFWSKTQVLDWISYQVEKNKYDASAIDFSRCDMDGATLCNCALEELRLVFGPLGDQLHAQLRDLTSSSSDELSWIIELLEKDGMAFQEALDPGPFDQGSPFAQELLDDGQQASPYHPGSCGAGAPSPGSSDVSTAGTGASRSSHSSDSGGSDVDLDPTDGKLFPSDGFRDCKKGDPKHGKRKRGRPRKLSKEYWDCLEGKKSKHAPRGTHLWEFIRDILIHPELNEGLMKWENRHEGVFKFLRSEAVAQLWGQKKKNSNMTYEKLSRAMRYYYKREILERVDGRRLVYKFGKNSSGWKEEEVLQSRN
In outline:
as §1

A further assay concerns the target ETV1 (Homo sapiens, UniProt P50549 1-477). In outline: as §1
Another assay deals with T9, ERF (Homo sapiens, UniProt P50548 1-548).
T9 sequence: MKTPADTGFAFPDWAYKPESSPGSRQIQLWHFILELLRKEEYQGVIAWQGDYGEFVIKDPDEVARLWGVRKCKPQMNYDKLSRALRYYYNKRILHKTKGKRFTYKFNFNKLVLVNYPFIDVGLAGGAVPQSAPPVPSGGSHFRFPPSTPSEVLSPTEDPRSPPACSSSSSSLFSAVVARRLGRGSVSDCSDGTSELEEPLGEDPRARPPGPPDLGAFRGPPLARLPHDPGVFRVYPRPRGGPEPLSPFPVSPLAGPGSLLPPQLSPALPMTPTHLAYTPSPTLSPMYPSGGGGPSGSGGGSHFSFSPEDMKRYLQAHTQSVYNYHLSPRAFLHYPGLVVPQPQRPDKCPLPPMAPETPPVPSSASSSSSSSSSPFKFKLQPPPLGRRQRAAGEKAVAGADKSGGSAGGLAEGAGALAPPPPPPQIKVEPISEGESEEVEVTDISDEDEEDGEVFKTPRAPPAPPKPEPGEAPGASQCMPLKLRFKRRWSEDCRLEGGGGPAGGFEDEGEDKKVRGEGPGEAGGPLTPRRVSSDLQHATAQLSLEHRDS
In outline: as §1

The target in another assay is T10, ETV3L (Homo sapiens, UniProt Q6ZN32 1-361).
T10 sequence: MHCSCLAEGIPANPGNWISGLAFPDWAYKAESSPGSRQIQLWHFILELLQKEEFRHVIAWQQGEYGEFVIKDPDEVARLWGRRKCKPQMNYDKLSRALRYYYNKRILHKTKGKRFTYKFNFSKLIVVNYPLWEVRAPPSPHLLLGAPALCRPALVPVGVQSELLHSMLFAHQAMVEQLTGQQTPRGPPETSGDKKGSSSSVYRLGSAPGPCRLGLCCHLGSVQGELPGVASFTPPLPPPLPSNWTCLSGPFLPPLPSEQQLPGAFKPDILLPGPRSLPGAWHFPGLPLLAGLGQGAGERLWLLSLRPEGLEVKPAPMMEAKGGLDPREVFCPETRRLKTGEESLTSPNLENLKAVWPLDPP
Summed up: as §1

The next assay has as its target T11, ETS2 (Homo sapiens, UniProt P15036 1-469).
T11 sequence: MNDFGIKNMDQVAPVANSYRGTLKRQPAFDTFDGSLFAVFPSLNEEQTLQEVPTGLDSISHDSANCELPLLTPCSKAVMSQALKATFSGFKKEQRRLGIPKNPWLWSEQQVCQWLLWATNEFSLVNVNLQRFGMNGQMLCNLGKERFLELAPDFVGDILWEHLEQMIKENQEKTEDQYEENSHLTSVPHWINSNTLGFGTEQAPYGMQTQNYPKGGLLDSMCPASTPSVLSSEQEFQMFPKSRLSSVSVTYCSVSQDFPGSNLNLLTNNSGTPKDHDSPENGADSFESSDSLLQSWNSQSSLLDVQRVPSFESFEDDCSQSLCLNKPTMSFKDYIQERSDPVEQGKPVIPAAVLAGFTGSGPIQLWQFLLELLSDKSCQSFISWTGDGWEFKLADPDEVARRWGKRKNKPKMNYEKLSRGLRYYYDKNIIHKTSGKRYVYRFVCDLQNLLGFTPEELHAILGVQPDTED
Summed up: as §1

Another assay concerns the target T12, ETV7 (Homo sapiens, UniProt Q9Y603 1-341).
T12 sequence: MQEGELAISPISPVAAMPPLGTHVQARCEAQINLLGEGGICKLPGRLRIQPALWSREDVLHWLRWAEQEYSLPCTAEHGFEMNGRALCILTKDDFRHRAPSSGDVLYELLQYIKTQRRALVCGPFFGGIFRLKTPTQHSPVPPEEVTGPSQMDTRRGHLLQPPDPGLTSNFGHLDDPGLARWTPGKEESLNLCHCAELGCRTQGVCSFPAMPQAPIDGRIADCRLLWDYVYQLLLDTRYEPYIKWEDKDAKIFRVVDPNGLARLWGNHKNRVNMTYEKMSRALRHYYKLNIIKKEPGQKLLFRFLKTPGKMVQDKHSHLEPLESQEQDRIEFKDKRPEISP
In outline: as §1

In another assay the target is T13, ETV3 (Homo sapiens, UniProt P41162-2 1-143).
T13 sequence: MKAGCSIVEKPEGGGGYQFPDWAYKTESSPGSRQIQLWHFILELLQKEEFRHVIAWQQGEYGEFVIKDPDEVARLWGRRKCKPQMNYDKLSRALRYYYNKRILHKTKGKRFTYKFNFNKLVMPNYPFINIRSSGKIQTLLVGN
In outline:
as §1

Another assay concerns the target ETV6 (Homo sapiens, UniProt P41212 1-452). In outline:
as §1

SPIB, sequence (Q01892 whole entry): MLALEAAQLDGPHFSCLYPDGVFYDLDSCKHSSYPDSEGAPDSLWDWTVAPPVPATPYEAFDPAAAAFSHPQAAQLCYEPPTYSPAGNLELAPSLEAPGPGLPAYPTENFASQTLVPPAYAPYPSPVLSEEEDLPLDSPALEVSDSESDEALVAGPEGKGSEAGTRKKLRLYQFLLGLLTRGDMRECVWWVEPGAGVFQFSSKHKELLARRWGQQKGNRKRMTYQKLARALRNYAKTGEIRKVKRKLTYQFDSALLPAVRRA
ETV1, sequence (P50549 whole entry): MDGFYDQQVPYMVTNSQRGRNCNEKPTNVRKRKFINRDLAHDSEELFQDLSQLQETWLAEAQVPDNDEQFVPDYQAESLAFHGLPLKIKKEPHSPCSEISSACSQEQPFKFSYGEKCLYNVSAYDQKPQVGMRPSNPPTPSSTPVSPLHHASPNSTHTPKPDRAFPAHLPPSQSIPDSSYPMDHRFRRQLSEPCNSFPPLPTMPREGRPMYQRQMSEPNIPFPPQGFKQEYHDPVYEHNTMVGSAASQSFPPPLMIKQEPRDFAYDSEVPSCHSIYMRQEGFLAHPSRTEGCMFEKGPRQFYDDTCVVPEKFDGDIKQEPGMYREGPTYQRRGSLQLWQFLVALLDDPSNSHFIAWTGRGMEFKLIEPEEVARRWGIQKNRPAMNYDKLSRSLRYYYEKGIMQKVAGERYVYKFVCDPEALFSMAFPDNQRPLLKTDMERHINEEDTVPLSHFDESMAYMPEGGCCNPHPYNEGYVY
ETV5, sequence (P41161 whole entry): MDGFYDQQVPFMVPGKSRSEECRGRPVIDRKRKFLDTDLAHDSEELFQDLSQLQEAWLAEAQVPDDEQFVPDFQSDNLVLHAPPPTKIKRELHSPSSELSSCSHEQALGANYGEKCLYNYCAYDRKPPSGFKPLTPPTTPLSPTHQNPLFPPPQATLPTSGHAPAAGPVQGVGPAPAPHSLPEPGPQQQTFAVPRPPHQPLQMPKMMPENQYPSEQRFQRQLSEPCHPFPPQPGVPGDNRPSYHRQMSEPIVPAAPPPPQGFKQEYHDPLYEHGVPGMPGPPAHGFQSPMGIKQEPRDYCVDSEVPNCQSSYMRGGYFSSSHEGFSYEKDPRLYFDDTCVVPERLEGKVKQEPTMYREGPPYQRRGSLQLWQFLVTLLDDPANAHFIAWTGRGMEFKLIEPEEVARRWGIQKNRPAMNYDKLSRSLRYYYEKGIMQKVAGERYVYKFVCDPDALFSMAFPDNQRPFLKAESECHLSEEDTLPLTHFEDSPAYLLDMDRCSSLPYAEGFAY
ELF4, sequence (Q99607 whole entry): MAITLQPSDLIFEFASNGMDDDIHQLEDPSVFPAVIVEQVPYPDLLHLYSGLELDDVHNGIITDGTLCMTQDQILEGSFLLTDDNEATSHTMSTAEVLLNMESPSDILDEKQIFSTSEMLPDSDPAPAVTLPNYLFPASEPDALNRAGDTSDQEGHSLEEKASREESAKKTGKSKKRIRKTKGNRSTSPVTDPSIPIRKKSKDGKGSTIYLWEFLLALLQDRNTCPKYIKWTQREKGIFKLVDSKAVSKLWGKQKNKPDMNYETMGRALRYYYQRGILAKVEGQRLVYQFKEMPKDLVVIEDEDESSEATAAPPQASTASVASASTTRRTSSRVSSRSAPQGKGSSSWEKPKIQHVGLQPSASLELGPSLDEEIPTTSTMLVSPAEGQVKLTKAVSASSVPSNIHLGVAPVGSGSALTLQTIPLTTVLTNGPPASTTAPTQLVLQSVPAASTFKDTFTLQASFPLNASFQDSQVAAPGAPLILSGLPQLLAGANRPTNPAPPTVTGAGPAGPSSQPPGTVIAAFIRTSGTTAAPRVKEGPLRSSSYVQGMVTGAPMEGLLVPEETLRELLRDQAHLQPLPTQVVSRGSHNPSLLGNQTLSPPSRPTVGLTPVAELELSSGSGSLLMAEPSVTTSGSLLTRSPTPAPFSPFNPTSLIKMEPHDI
ELF1, sequence (P32519 whole entry): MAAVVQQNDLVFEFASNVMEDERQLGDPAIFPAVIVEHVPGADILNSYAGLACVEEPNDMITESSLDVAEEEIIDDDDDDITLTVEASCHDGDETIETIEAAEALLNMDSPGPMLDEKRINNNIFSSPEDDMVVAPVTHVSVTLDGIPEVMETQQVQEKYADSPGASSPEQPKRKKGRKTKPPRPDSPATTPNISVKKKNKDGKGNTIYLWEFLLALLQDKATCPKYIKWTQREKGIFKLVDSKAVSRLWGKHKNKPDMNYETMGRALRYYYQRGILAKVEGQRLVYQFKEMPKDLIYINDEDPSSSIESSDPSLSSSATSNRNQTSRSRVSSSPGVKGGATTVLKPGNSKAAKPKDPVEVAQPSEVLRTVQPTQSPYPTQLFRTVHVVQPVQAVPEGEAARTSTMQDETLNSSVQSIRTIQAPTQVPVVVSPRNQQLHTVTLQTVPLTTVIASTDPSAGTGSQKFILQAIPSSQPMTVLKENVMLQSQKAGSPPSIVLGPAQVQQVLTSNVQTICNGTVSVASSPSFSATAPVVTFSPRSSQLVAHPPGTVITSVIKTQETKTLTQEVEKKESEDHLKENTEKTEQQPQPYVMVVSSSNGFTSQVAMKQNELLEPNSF
ETV6, sequence (P41212 whole entry): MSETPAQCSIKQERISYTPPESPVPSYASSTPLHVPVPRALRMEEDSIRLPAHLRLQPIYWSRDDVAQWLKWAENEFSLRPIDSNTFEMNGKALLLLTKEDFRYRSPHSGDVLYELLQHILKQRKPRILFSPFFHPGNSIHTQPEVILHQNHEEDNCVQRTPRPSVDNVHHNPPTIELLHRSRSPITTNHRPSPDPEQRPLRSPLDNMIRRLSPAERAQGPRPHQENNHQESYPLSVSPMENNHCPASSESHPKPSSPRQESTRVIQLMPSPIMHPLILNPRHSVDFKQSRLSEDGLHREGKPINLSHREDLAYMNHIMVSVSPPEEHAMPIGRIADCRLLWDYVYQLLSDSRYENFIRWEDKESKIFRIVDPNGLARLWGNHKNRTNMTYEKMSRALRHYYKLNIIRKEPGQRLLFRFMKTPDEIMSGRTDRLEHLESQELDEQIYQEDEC

Take CCAACC: the binding signal is 1.1 fold enrichment (6-mer frequency, TF over GST control) in the assay with ELK1; 1.01 fold enrichment (6-mer frequency, TF over GST control) with GABPA; 1.09 fold enrichment (6-mer frequency, TF over GST control) with ERG; 1.16 fold enrichment (6-mer frequency, TF over GST control) with ELF1; 1.04 fold enrichment (6-mer frequency, TF over GST control) with EHF; 1.11 fold enrichment (6-mer frequency, TF over GST control) in the assay with SPI1. Besides, the binding signal with SPIB is 1.06 fold enrichment (6-mer frequency, TF over GST control); with FEV it was 1.1 fold enrichment (6-mer frequency, TF over GST control); with ETV5, 1.01 fold enrichment (6-mer frequency, TF over GST control); in the assay with ELF4, 1.15 fold enrichment (6-mer frequency, TF over GST control); in the assay with ELK4, 1.13 fold enrichment (6-mer frequency, TF over GST control); with ETV2 it was 1.08 fold enrichment (6-mer frequency, TF over GST control). For the same sequence, the binding signal in the assay with ELF3 was 1.08 fold enrichment (6-mer frequency, TF over GST control); in the assay with ETV1, 1.04 fold enrichment (6-mer frequency, TF over GST control); with ERF, 1.14 fold enrichment (6-mer frequency, TF over GST control); with ETV3L, 1.09 fold enrichment (6-mer frequency, TF over GST control); in the assay with ETS2 it was 1.18 fold enrichment (6-mer frequency, TF over GST control); with ETV7, 1.07 fold enrichment (6-mer frequency, TF over GST control). Besides, the binding signal with ETV3 is 1.11 fold enrichment (6-mer frequency, TF over GST control); in the assay with ETV6 it was 1.08 fold enrichment (6-mer frequency, TF over GST control).
